Laboratory results from PubChem BioAssay (EPA / NIEHS).
Results filed as inconclusive are left out. Active and inactive are the calls of the source. How the source made its calls: active means hit-call score of the fitted dose curve at least 0.9, where 1 is the maximum; inconclusive means response in the unintended direction; inactive means score below 0.9.

Target: CDK2 (gene 1017) (UniProt P24941)
Assay: NVS_ENZ_hCDK2: NovaScreen (NVS) Enzymatic Assay for human Cyclin-Cependent Kinase 2 (CDK2) (AID 2283144)
Procedure, shortened: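 Cell-free recombinant human CDK2 with fluorescent substrate, product separated by electrophoretic mobility shift; 1 hr read. Primary screen at 25 uM in duplicate, actives retested in concentration-response up to 50 uM; loss of signal versus DMSO.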

Compound | outcome
CCCCN(CC)c1c([N+](=O)[O-])cc(C(F)(F)F)cc1[N+](=O)[O-] | inactive
CCNc1nc(Cl)nc(NC(C)(C)C#N)n1 | inactive
CCOP(=O)(NC(C)C)Oc1ccc(SC)c(C)c1 (centres undefined) | inactive

Target: human Casein Kinase 2- alpha 2 beta 2 (CK2a2b2), CSNK2A1 (gene 1457) (UniProt P68400)
Assay: NVS_ENZ_hCK2a2b2: NovaScreen (NVS) Enzymatic Assay for human Casein Kinase 2- alpha 2 beta 2 (CK2a2b2) (AID 2283147)
Procedure, shortened: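 Cell-free recombinant CK2 α2β2 holoenzyme with a fluorescent peptide substrate; product separated by electrophoretic mobility shift and read 1 h after dosing. Single-point screen at 25 uM in duplicate; actives were followed with concentration-response up to 50 uM versus DMSO.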

Sequence of human Casein Kinase 2- alpha 2 beta 2 (CK2a2b2), CSNK2A1 (gene 1457) (P68400 whole entry, looked up): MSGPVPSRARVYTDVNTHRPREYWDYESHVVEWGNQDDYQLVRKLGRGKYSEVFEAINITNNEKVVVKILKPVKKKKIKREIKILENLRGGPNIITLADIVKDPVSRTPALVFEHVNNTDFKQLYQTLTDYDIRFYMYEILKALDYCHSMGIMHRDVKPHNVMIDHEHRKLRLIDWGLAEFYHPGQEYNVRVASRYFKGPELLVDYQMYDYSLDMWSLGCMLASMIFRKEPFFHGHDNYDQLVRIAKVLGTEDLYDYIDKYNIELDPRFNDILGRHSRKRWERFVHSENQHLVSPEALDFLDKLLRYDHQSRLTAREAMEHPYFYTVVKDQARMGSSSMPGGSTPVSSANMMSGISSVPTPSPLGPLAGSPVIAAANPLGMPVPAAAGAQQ

Compound | outcome | AC50
CCOP(=S)(Oc1cnc(C(C)(C)C)nc1)OC(C)C (centres undefined) | inactive | 
CC(Oc1cccc(Cl)c1)C(=O)O (centres undefined) |  | 15 µM (active)
CCC(=O)Nc1ccc(Cl)c(Cl)c1 |  | 1.66 µM (active)

Target: human Dual Specificity Protein Phosphatase 3 (DUSP3), DUSP3 (gene 1845) (UniProt P51452)
Assay: NVS_ENZ_hDUSP3: NovaScreen (NVS) Enzymatic Assay for human Dual Specificity Protein Phosphatase 3 (DUSP3) (AID 2283152);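 further: phosphatase activity of recombinant human DUSP3 on a fluorogenic substrate without cells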
Procedure, shortened: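 Cell-free assay with recombinant human DUSP3 and fluorogenic substrate, read by fluorescence intensity. Primary screen ran duplicate at 25 uM; actives followed up in concentration series; loss of signal versus DMSO scored.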

Sequence of human Dual Specificity Protein Phosphatase 3 (DUSP3), DUSP3 (gene 1845) (P51452 whole entry, looked up): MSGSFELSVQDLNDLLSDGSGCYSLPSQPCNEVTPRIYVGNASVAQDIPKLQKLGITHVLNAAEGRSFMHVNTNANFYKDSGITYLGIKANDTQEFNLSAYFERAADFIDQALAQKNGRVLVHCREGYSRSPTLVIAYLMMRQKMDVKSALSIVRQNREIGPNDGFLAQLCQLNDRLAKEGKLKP

Compound | outcome
CCCOCC(=Nc1ccc(Cl)cc1C(F)(F)F)n1ccnc1 | inactive
C=C(C)[C@H]1Cc2c(ccc3c2O[C@@H]2COc4cc(OC)c(OC)cc4[C@@H]2C3=O)O1 | inactive
CCCCOC(=O)[C@@H](C)Oc1ccc(Oc2ccc(C#N)cc2F)cc1 | inactive

Target: human Elastase, ELANE (gene 1991) (UniProt P08246)
Assay: NVS_ENZ_hElastase: NovaScreen (NVS) Enzymatic Assay for human Elastase (AID 2283153)
Procedure, shortened: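 Cell-free elastase from human neutrophils, 1.5 h after dosing, activity read by absorbance. Primary screen in duplicate at 25 uM; hits (e.g., 30% inhibition) rerun in singleton concentration-response up to 50 uM, fitted versus DMSO.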

Sequence of human Elastase, ELANE (gene 1991) (P08246 whole entry, looked up): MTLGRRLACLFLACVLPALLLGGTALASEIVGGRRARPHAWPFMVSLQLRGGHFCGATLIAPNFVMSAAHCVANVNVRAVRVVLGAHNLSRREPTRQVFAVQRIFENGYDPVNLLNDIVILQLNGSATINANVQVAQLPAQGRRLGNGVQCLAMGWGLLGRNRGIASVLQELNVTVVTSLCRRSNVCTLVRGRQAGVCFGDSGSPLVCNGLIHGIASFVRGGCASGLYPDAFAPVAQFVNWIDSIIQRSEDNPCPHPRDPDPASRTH

Compound | AC50 | outcome
CCCSP(=O)(OCC)Oc1ccc(Br)cc1Cl (centres undefined) | 25 µM (active) | 
CCOP(=O)(OCC)Oc1cc(C)nc(C(C)C)n1 |  | inactive
CCOP(=S)(OCC)Oc1cc(C)nc(C(C)C)n1 |  | inactive

Target: human Ephrin type-B Receptor 1 (EphB1), EPHB1 (gene 2047) (UniProt P54762)
Assay: NVS_ENZ_hEphB1: NovaScreen (NVS) Enzymatic Assay for human Ephrin type-B Receptor 1 (EphB1) (AID 2283154)
Experimental: NVS_ENZ_hEphB1 is a biochemical, single-readout assay that uses extracted gene-proteins in a cell-free assay. Measurements were taken 1 hour after chemical dosing in a 384-well plate.NVS_ENZ_hEphB1 is one of one assay component(s) measured or calculated from the NVS_ENZ_hEphB1 assay. It is designed to make measurements of enzyme activity, a form of enzyme reporter, as detected with fluorescence intensity signals by Fluorescence and electrophoretic mobility shift technology.Data from the assay component NVS_ENZ_hEphB1 was analyzed into 1 assay endpoint. This assay endpoint, NVS_ENZ_hEphB1, was analyzed in the positive analysis fitting direction relative to DMSO as the negative control and baseline of activity. Using a type of enzyme reporter, loss-of-signal activity can be used to understand changes in the enzymatic activity as they relate to the gene EPHB1. Furthermore, this assay endpoint can be referred to as a primary readout, because this assay has produced multiple assay endpoints where this one serves a enzymatic activity function. To generalize the intended target to other relatable targets, this assay endpoint is annotated to the kinase intended target family, where the subfamily is receptor tyrosine kinase.
Binding assays used specific radioligands (tritiated, iodinated) with non-radioactive competitive displacement ligands in agonist or antagonist protocols (as indicated) and various reference compounds and inhibitors to titrate specific binding to receptors and transporters. Most enzyme assays (CYPs, kinases, phosphatases, proteases, HDACs) used recombinant protein and specific substrates (fluorescence mostly, some colorimetric and radioactive) and inhibitors, followed by a biochemical separation of substrate and product. All assays for the biochemical HTS were initially run in duplicate at a single concentration (10 uM for CYP450 assays and 25 uM for all others). […] Each assay was run with positive and negative controls, and concurrent controls on every plate. The follow-up (secondary) screen tested active chemical-pairs in concentration series, as well as a few additional assays not tested in the primary screen, some selected negative inactives, and several cases re-run in the concentration series for confirmatory purposes.

Sequence of human Ephrin type-B Receptor 1 (EphB1), EPHB1 (gene 2047) (P54762 whole entry, looked up): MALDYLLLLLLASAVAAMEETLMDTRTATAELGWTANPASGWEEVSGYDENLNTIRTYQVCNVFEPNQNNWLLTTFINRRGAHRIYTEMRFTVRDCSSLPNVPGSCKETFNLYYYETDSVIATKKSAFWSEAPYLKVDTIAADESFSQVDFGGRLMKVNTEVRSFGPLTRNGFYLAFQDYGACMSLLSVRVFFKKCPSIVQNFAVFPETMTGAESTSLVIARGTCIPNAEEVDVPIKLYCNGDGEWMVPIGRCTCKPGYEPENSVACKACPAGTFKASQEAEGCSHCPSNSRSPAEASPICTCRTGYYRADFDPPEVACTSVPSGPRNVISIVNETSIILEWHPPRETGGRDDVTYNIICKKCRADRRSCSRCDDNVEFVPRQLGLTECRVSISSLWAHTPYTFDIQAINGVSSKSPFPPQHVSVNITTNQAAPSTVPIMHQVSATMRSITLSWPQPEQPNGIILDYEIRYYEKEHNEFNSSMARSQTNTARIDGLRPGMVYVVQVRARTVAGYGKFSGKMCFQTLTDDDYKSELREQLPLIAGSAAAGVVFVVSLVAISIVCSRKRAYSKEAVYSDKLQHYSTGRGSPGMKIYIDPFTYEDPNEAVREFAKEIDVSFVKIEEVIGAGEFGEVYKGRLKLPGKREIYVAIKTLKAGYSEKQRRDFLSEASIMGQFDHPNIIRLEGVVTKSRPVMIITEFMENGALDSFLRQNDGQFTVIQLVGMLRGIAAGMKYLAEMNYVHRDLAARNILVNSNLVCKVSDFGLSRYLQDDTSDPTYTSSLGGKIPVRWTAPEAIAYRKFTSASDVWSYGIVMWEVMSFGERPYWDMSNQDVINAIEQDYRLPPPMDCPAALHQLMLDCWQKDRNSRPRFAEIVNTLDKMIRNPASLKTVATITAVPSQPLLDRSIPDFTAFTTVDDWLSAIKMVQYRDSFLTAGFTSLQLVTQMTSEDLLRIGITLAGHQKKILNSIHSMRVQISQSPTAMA

Compound | outcome
CCOP(=S)(OCC)OC(Cl)C(Cl)(Cl)Cl (centres undefined) | inactive
CCc1cccc(C)c1N(C(=O)CCl)C(C)COC (centres undefined) | inactive
CCCCSP(=O)(SCCCC)SCCCC | inactive
CC(COc1ccc(Oc2ccccc2)cc1)Oc1ccccn1 (centres undefined) | inactive
CCCSP(=O)(OCC)Oc1ccc(Br)cc1Cl (centres undefined) | inactive
COP(=O)(OC)C(O)C(Cl)(Cl)Cl (centres undefined) | inactive
CNC(=O)Oc1cccc2c1OC(C)(C)O2 | inactive
